Measurements as given in PubChem BioAssay AID2322 (Broad Institute, 2010).
Out of some 27,000 compounds screened, about 120 (0.44%) were called active. The sample holds actives, similar compounds and a random draw of the others, so the mix is not that of the screen. Rule as the data show it: active = inhibition above about 20%; inconclusive = no clear call, values can overlap the other calls; inactive = below that.

Target: Serine/threonine-protein kinase 33 (Homo sapiens) (UniProt Q9BYT3)
Assay: STK33 kinase inhibitors, primary screen, biochemical, luminescence, ADP-Glo, MBP substrate (AID 2322)
Settings: at 12.5 µM, active compounds read high

Chain of Serine/threonine-protein kinase 33 (Homo sapiens) (Q9BYT3 whole entry, looked up): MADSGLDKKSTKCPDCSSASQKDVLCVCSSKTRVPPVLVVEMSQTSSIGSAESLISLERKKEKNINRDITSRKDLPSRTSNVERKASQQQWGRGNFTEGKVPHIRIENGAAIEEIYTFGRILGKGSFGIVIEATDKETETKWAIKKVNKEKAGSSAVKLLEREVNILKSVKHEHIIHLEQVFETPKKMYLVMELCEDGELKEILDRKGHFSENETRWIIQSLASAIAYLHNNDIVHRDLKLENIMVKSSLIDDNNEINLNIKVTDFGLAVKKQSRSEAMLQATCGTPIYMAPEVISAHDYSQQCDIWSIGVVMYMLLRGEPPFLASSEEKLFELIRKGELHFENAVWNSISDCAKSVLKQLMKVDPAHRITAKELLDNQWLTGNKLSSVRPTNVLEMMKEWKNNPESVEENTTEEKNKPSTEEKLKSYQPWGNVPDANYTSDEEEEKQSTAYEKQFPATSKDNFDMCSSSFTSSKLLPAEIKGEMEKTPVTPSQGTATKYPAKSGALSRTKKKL

| SMILES | inhibition |
| --- | --- |
| CS(=O)(=O)N(CC(=O)Nc1ccc2ccccc2c1)c1cc(Cl)c(Cl)cc1Cl | 0.303% (inactive) |
| N#Cc1c(NC(=O)C2CC(Cl)=CCC2C(=O)O)sc2c1CCC2 (configuration not stated) | -3.84% (inactive) |
| COc1ccc(N(CC(=O)Nc2cccnc2)S(C)(=O)=O)c(OC)c1 | 1.05% (inactive) |
| O=C1c2ccccc2C(=O)N1CCCc1nc2ccccc2c(=O)n1-c1nc2ccccc2s1 | -0.682% (inactive) |
| CCOC(=O)c1sc(NC(=O)c2cc(C)on2)c(C(=O)OCC)c1C | -1.02% (inactive) |
| C[C@@H]1CN([C@@H](C)CO)C(=O)Cc2cc(NC(=O)Nc3ccc4c(c3)OCO4)ccc2O[C@@H]1CN(C)CC1CCCCC1 | 1.59% (inactive) |
| Cc1ccc(S(=O)(=O)N(C)C[C@@H]2Oc3ccc(NC(=O)Nc4ccc(F)cc4)cc3C(=O)N([C@H](C)CO)C[C@@H]2C)cc1 | -2.65% (inactive) |
| CC(C)[C@H](CO)Nc1nc(Nc2cc(N)cc(Cl)c2)c2ncn(C(C)C)c2n1 | 89.6% (active) |
| COc1ccc(N(CC(=O)Nc2ccc(F)c(F)c2)S(C)(=O)=O)cc1OC | 0.788% (inactive) |
| Cc1nnc(SCC(=O)Nc2cc(C(F)(F)F)ccc2Cl)s1 | 3.42% (inactive) |
| C[C@H]1CN([C@@H](C)CO)C(=O)CCCn2nncc2CO[C@@H]1CN(C)S(=O)(=O)c1cccc(C#N)c1 | 4.45% (inactive) |
| CN(CC(=O)Nc1ccc(C#N)cc1)S(=O)(=O)c1ccc(Cl)cc1 | 4.42% (inactive) |
| O=C(CSc1nnc(-c2ccncc2)n1-c1ccccc1)Nc1ccc(OC(F)(F)F)cc1 | 1.66% (inactive) |
| O=[N+]([O-])c1ccccc1-c1ccc(CN2CCN3CCCC3C2C2CCCCC2)o1 (configuration not stated) | -1.45% (inactive) |
| Cc1ccc2nc(-c3ccncc3)cc(C(=O)NCc3ccccn3)c2c1 | -5.08% (inactive) |
| CCOC(=O)CCSc1nnc2c3ccccc3n(C)c2n1 | 0.466% (inactive) |
| Cc1ccc(OCC(=O)Nc2cccc(NC(=O)c3ccco3)c2)cc1C | 3.45% (inactive) |
| CCN(CC)C(=O)c1ccc(O)c(OC)c1 | 1.6% (inactive) |
| CC(=O)Nc1ccc(S(=O)(=O)NC2(C(F)(F)F)C(=O)N(Cc3ccc(F)cc3)C3=C2C(=O)CC(C)(C)C3)cc1 (configuration not stated) | -0.346% (inactive) |
| O=C(CSc1nnc2c(n1)[nH]c1ccccc12)Nc1cccc(C(F)(F)F)c1 | 0.0503% (inactive) |
| Cc1ccnc(NC(c2cccc(Br)c2)c2ccc3ccc(C)nc3c2O)c1 (configuration not stated) | -1.5% (inactive) |
| C=CCn1c2ccccc2c2nnc(SCC(=O)N3c4ccccc4Sc4ccccc43)nc21 | -0.993% (inactive) |
| C[C@H]1CN([C@@H](C)CO)C(=O)c2cc(NC(=O)Cc3cn(C)c4ccccc34)ccc2O[C@H]1CN(C)CC1CCCCC1 | 0.289% (inactive) |
| CC(C)=CCCC(C)(O)C(O)Cc1cc(C(=O)O)cc(CC=C(C)C)c1O (configuration not stated) | -4.79% (inactive) |
| COc1ccc(C(=O)N(Cc2nc(-c3ccccc3)no2)C(C)C)cc1[N+](=O)[O-] | -9.54% (inactive) |
| Cc1ccc2nc(-c3ccc(Cl)c(NC(=O)COc4ccc(Br)cc4)c3)oc2c1 | 0.49% (inactive) |

| SMILES | inhibition |
| --- | --- |
| CCc1cc(C(=O)OC)c(NC(=O)CC2Sc3ccc(C(F)(F)F)cc3NC2=O)s1 (configuration not stated) | 26.1% (active) |
| CCn1c(SCC(=O)Nc2ccc3c(c2)OCCO3)nnc1-c1ccncc1 | 0.907% (inactive) |
| C[C@@H]1CN([C@H](C)CO)C(=O)Cc2cc(NC(=O)CCCN(C)C)ccc2O[C@H]1CN(C)S(=O)(=O)c1cccs1 | -0.927% (inactive) |
| C[C@@H]1CN([C@H](C)CO)C(=O)Cc2cc(NS(C)(=O)=O)ccc2O[C@@H]1CN(C)C(=O)Nc1ccc2c(c1)OCO2 | 1.61% (inactive) |
| COC(=O)c1ccc(NC(=O)CN(c2ccc(C)c(Cl)c2)S(C)(=O)=O)cc1 | -2.86% (inactive) |
| Cc1noc(C)c1S(=O)(=O)Nc1ccc2c(c1)CC(=O)N([C@@H](C)CO)C[C@H](C)[C@@H](CN(C)S(=O)(=O)c1cn(C)cn1)O2 | 1.65% (inactive) |
| COc1ccc([Si](C)(C)[C@@H]2[C@@H](CCO)O[C@]3(C(=O)N(Cc4cccc(N5CCCCC5=O)c4)c4ccccc43)[C@H]2C)cc1 | 2.11% (inactive) |
| CCCn1c2ccccc2c2nnc(SCC(=O)Nc3cccc4ccccc34)nc21 | 0.6% (inactive) |
| Cc1ccc(-c2nnc(Nc3ccc(C(=O)N(C)C)cc3)c3ccccc23)cc1S(N)(=O)=O | 1.54% (inactive) |
| COc1cc(/C=C/C(=O)NCCc2ccc(O)cc2)ccc1O | -4.2% (inactive) |
| C[C@H](CO)N1C[C@H](C)[C@H](CN(C)C)Oc2ncc(/C=C/c3ccccc3)cc2C1=O | -3.66% (inactive) |
| c1ccc(Cn2c3ccccc3c3nnc(SCc4ccc5nonc5c4)nc32)cc1 | 2.04% (inactive) |
| COc1cccc(NC(=O)N(C)C[C@@H]2OCc3cn(nn3)CCCC(=O)N([C@@H](C)CO)C[C@H]2C)c1 | -4.73% (inactive) |
| C[C@H](CO)N1C[C@H](C)[C@H](CN(C)S(=O)(=O)c2ccccc2)Oc2ccc(NC(=O)Cn3cnnn3)cc2C1=O | 1.24% (inactive) |
| COc1cccc(NC(=O)CCC(=O)O)c1 | -2.64% (inactive) |
| C[C@H]1CN([C@@H](C)CO)C(=O)c2cc(NC(=O)CCN3CCOCC3)ccc2O[C@@H]1CN(C)C(=O)Nc1ccc(C(F)(F)F)cc1 | -0.787% (inactive) |
| COc1ccc(S(=O)(=O)Nc2ccc3c(c2)C(=O)N([C@H](C)CO)C[C@H](C)[C@@H](CN(C)Cc2ccc(-c4ccccc4)cc2)O3)cc1 | 2.44% (inactive) |
| CS(=O)(=O)N(CC(=O)Nc1ccc(F)cc1F)c1cc(Cl)c(Cl)cc1Cl | -1.13% (inactive) |
| CN(CC(=O)Nc1ccc(Cl)c(Cl)c1)S(=O)(=O)c1ccc2ccccc2c1 | 0.105% (inactive) |
| COC(=O)c1cc(NC(=O)Cc2ccccc2[N+](=O)[O-])ccc1Cl | 1.83% (inactive) |
| O=C1c2c(O)cc(O)cc2O[C@@H](c2ccc(O)cc2)[C@@H]1c1c(O)cc(O)c2c(=O)cc(-c3ccc(O)cc3)oc12 | 6.09% (inactive) |
| COc1cc(Cl)c(C)cc1NC(=O)CSc1nnnn1-c1ccccc1 | -5.72% (inactive) |
| CCc1cc(C(=O)OC)c(NC(=S)Nc2ccc(OC)cc2[N+](=O)[O-])s1 | 2.32% (inactive) |
| CCOc1c(S(=O)(=O)NCc2cccnc2)ccc(Cl)c1Cl | 3.15% (inactive) |
| O=C(CCn1nc(-c2ccc(Cl)cc2)c2ccccc2c1=O)Nc1ccc(Br)cc1 | -3.22% (inactive) |
| COc1ccc(-c2cc(C(F)(F)F)n3nc(C(=O)NCCCN4CCOCC4)cc3n2)cc1OC | -3.3% (inactive) |

| SMILES | inhibition |
| --- | --- |
| c1ccc(-n2c(SCc3nc4ccccc4s3)nnc2-c2ccncc2)cc1 | 1.5% (inactive) |
| O=C(CSc1nnc(-c2cccs2)n1-c1ccccc1Cl)Nc1cccc(C(=O)O)c1 | -0.392% (inactive) |
| CCn1c(SCC(=O)c2ccc(OC)cc2)nnc1-c1ccc(Cl)cc1Cl | -3.02% (inactive) |
| COc1cc2c(cc1NC(=O)CN(C)S(=O)(=O)c1ccc(Br)cc1)oc1ccccc12 | -2.44% (inactive) |
| COc1ccccc1NC(=O)CCC(=O)c1ccc(C)cc1 | 0.187% (inactive) |
| Cc1ccc([N+](=O)[O-])cc1NC(=O)CSc1nnc(-c2ccncc2)n1C | -0.493% (inactive) |
| COc1ccc(N2C(=O)CC(SCC(=O)Nc3ccccc3F)C2=O)cc1 (configuration not stated) | 0.679% (inactive) |
| COc1cccc(-c2cnc3c(c2)C(=O)N([C@H](C)CO)C[C@H](C)[C@H](CN(C)Cc2ccncc2)O3)c1 | -1.09% (inactive) |
| Cc1ccc2oc3c(c(=O)c2c1)C(c1ccc([N+](=O)[O-])cc1)N(CCCN1CCOCC1)C3=O (configuration not stated) | -0.738% (inactive) |
| Cc1ccc(NC(=O)CCCN2C(=O)c3ccccc3C2=O)cc1 | 0.883% (inactive) |
| O=C(CN1C(=O)COc2ccc(Cl)cc21)Nc1ccc(N2CCOCC2)cc1 | 6.98% (inactive) |
| COC(=O)c1c(-c2cccnc2)csc1NC(=O)c1cc(-c2ccc(C)o2)nc2ccccc12 | 9.69% (inactive) |
| O=C(CSc1nc2c(c(C(F)(F)F)n1)CCCC2)N1c2ccccc2Sc2ccccc21 | 2.75% (inactive) |
| COc1cc(-c2nc3ccccc3s2)ccc1OCC(=O)Nc1ccc(C)cc1 | 1.24% (inactive) |
| Cc1ccc(-c2ccc(CCC(=O)O)n2-c2ccc(C(N)=O)cc2)cc1 | -3.89% (inactive) |
| CCn1c(SCC(=O)Nc2cc(Cl)c(Cl)cc2Cl)nnc1-c1cc(Br)ccc1O | -2.32% (inactive) |
| O=C(CCn1nc(-c2ccccc2)c2ccccc2c1=O)Nc1cccc(Br)c1 | 8.57% (inactive) |
| Cc1cccc(C)c1NC(=O)CSc1nc(O)cc(=O)[nH]1 | -1.7% (inactive) |
| CCc1c(O)nc(SCC(=O)Nc2ccc(OC)cc2)n(-c2ccccc2C)c1=O | -1.3% (inactive) |
| Cc1noc(C)c1NC(=O)Nc1ccc2c(c1)C(=O)N([C@H](C)CO)C[C@H](C)[C@@H](CN(C)C(=O)Nc1ccc(C(F)(F)F)cc1)O2 | 3.9% (inactive) |
| O=C(COc1ccc2c(=O)c(-c3ccccc3)coc2c1)Nc1ccc(F)cc1 | 1.18% (inactive) |
| CC(=O)OC[C@H]1O[C@@H](Oc2c(-c3ccc(O)c(O)c3)oc3cc(O)cc(O)c3c2=O)[C@H](O)[C@@H](O)[C@@H]1O | 6.14% (inactive) |
| CCc1cc(Br)cc(C)c1NC(=O)CSc1nnc(-c2ccc(Cl)cc2)n1C | 3.71% (inactive) |
| O=C(CSc1nc2sc3c(c2c(=O)[nH]1)CCC3)Nc1ccccc1C(F)(F)F | -3.77% (inactive) |
| COc1ccc(CCNC(=S)Nc2c(C)n(C)n(-c3ccccc3)c2=O)cc1OC | 0.317% (inactive) |
